In PubChem BioAssay (Tox21):
Inconclusive results are not listed. The source made the active and inactive calls. Unless noted, calls come from the whole dose curve; as a rule, active = well fitted curve in the direction sought with a large enough effect in the repeat runs; inconclusive = weak or mixed curves; inactive = no such curve, though single readings can be large; an effect the other way counts as inactive or inconclusive.

How the values were obtained:
[1] = qHTS assay for small molecule agonists of the p53 signaling pathway (AID 651631; calls by dose curve; note: nearly all actives have a fitted effect of over 15% in size)
Summary of the method: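 HCT-116 cells carrying a beta-lactamase reporter under p53 response elements were dosed with compound for 16 h at 37 °C. LiveBLAzer B/G FRET substrate was then added for 2 h at room temperature, and fluorescence intensity was read to detect pathway agonism.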

[2] = qHTS assay for small molecules that induce genotoxicity in human embryonic kidney cells expressing luciferase-tagged ATAD5 (AID 651632); note: nearly all actives have a fitted effect of over 15% in size
Summary of the method: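 Concentration-response screen for ATAD5 upregulation in HEK293T luciferase reporter cells; 16 hr treatment at 37C, then luminescence after 30 min with Amplite at room temperature.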

[3] = qHTS assay for small molecule agonists of the p53 signaling pathway - cell viability (AID 651633; calls by dose curve;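 note: p53RE-bla HCT reporter cells with a stable beta-lactamase p53 reporter; series mostly up to about 83 µM; nearly all actives have a fitted effect of over 30% in size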)
Summary of the method: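 p53RE-bla cells, seeded at 4,000 per well and rested 5 h at 37 C/5% CO2, received compounds in DMSO for 16 h at 37 C. CellTiter-Glo was then added, and luminescence was read after 30 min at room temperature to gauge cytotoxicity.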

[4] = qHTS assay for small molecules that induce genotoxicity in human embryonic kidney cells expressing luciferase-tagged ATAD5 - cell viability (AID 651634; calls by dose curve; note: nearly all actives have a fitted effect of over 25% in size; note: potency is the fitted concentration of half-maximal effect)
Summary of the method: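 15.5 hr compound or vehicle exposure of HEK293T cells expressing luciferase-tagged ATAD5 at 37C; live-cell protease activity is read by fluorescence after 30 min of CellTiter-Fluor.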

[5] = qHTS assay for small molecule disruptors of the mitochondrial membrane potential - cell viability (AID 720634; calls by dose curve;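 note: human HepG2 liver cancer cells; series mostly up to about 83 µM; nearly all actives have a fitted effect of over 20% in size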)
Summary of the method: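 In this qHTS format, HepG2 cells plated overnight were pinned with compound, incubated 1 hr, and assayed for ATP luminescence with CellTiter-Glo after m-MPI dye addition.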

[6] = qHTS assay for small molecule disruptors of the mitochondrial membrane potential (AID 720635)
Summary of the method: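 HepG2 cells (2,000/well) attached overnight at 37C, then took compound for 1 hr at 37C, 5% CO2. Mito-MPS dye was added for 30 min; fluorescence was read at 490/535 nm (monomers) and 540/590 nm (aggregates).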

[7] = qHTS assay to test for compound auto fluorescence at 535 nm (green) in HepG2 cells (AID 720675)
[8] = qHTS assay to test for compound auto fluorescence at 460 nm (blue) in HEK293 cells (AID 720678)
Summary of the method: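 HEK293 cells (2,000 per well, medium with 10% dialyzed FBS) attached for 4-5 hr at 37C, then received compound and stood overnight at 37C, 5% CO2. Blue fluorescence was read at Ex/Em 405/460 nm and expressed relative to triamterene.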

[9] = qHTS assay to test for compound auto fluorescence at 590 nm (red) in HEK293 cells (AID 720679)
Summary of the method: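 HEK293 cells (2,000/well, medium with 10% dialyzed FBS) attached for 4-5 hr at 37C, received 23 nL compound and were incubated overnight at 37C, 5% CO2. Red fluorescence was then read at 540/590nm Ex/Em, referenced to Rose Bengal sodium.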

[10] = qHTS assay to test for compound auto fluorescence at 460 nm (blue) in HEK293 cell free culture (AID 720681)
Summary of the method: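 Test compounds were pinned into cell-free culture medium (DMEM with 10% FBS) and fluorescence was read directly at Ex/Em 405/460 nm. Signals were expressed as fluorescence equivalents of triamterene, with DMSO vehicle as control.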

[11] = qHTS assay to test for compound auto fluorescence at 590 nm (red) in HEK293 cell free culture (AID 720683)
Summary of the method: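 Tox21 10K library compounds were pinned into cell-free DMEM with 10% FBS and fluorescence was read at excitation 540 nm. Activity is expressed as Rose Bengal sodium equivalency.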

[12] = qHTS assay to test for compound auto fluorescence at 590 nm (red) in HepG2 cell free culture (AID 720684)
Summary of the method: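 Readout: intrinsic compound fluorescence at 590 nm emission after 540 nm excitation, scaled to Rose Bengal sodium. Matrix was cell-free MEM with 10% FBS; DMSO vehicle wells served as control.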

[13] = qHTS assay to test for compound auto fluorescence at 460 nm (blue) in HepG2 cell free culture (AID 720685)
Summary of the method: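 Cell-free plates of MEM plus 10% FBS received 23 nL compound or DMSO vehicle; blue-channel (405/460 nm) intensity scored against triamterene as reference fluorophore.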

[14] = qHTS assay to test for compound auto fluorescence at 535 nm (green) in HepG2 cell free culture (AID 720686)
[15] = qHTS assay to test for compound auto fluorescence at 460 nm (blue) in HepG2 cells (AID 720687)
Summary of the method: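 Cells (2,000/well in MEM with 10% FBS) attached overnight at 37 C, then were exposed to compound or DMSO for 1 hr at 37 C, 5% CO2. Fluorescence read at Ex/Em 405/460 nm, expressed as triamterene-equivalent signal.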

[16] = biological target: Glucocorticoid receptor (Homo sapiens) (UniProt P04150); assay: qHTS assay to identify small molecule agonists of the glucocorticoid receptor (GR) signaling pathway (AID 720691; active = well fitted activation curve with a large enough effect in the signal ratio in the repeat runs, not every such curve was filed as active; the % refers to the signal ratio)
Sequence of Glucocorticoid receptor (Homo sapiens) (P04150 whole entry, looked up): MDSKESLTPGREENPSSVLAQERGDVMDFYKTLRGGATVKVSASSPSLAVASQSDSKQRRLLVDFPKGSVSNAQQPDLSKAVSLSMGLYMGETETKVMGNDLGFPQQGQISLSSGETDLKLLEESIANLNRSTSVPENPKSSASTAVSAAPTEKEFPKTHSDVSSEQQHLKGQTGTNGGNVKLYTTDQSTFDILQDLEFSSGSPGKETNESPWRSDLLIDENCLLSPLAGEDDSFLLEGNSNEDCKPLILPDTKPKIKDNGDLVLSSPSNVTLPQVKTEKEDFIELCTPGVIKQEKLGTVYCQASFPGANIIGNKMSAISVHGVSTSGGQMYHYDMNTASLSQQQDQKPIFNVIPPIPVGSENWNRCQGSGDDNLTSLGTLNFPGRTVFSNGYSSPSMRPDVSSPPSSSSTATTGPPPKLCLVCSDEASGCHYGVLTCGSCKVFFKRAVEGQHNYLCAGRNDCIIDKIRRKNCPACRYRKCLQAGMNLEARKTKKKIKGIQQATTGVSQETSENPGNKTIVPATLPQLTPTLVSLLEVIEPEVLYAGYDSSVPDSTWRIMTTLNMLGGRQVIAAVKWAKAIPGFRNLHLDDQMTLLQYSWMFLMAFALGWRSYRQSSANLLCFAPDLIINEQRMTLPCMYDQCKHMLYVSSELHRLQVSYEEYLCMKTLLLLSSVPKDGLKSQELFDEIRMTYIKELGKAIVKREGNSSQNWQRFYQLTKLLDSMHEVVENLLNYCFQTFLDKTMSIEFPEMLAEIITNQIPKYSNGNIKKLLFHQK
Summary of the method: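 Measures GR pathway activation through a GRE-beta-lactamase reporter stably integrated in HeLa cells, with 18 h compound treatment at 37 C and fluorescence detection using a FRET substrate.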

[17] = qHTS assay to test for compound auto fluorescence at 590 nm (red) in HepG2 cells (AID 720674)
Summary of the method: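 Rose Bengal sodium served as the red fluorophore standard. HepG2 monolayers (overnight attachment, MEM with 10% FBS) were exposed to test compounds for 1 hr at 37 C and read at Ex 540/Em 590 nm.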

[18] = qHTS assay to test for compound auto fluorescence at 535 nm (green) in HEK293 cells (AID 720680)
[19] = qHTS assay to test for compound auto fluorescence at 535 nm (green) in HEK293 cell free culture (AID 720682)
Summary of the method: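 Green-label autofluorescence (485 nm excitation, 535 nm emission) measured on compound added to cell-free culture medium (DMEM, 10% FBS). Output is expressed relative to fluorescein.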

[20] = biological target: Glucocorticoid receptor (Homo sapiens) (UniProt P04150); assay: qHTS assay to identify small molecule antagonists of the glucocorticoid receptor (GR) signaling pathway (AID 720692; active = well fitted inhibition curve with a large enough effect in the signal ratio in the repeat runs, not every such curve was filed as active; the % refers to the signal ratio)
Summary of the method: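 Tox21 10K library screened in concentration-response for blockade of dexamethasone (5 nM final)-induced GRE-bla reporter activity in HeLa cells; 18 h treatment, fluorescence read.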

Measured: Potency

CCCCCCCCCCCCCCCCN
not listed: [17] | [18] | [19] | [20]
inactive: all other assays above

CC(C)Oc1ccccc1O
inactive: all assays above

O=C1c2ccccc2C(=O)C1c1ccc2cc(S(=O)(=O)O)cc(S(=O)(=O)O)c2n1
active: [4] 52.5 µM
not listed: [6] | [20]
inactive: all other assays above

C=C(C)C(=O)OCCCCCCCCCCOC(=O)C(=C)C
not listed: [6] | [16] | [20]
inactive: all other assays above

CCOC(OCC)OCC
not listed: [11] | [17] | [18] | [19] | [20]
inactive: all other assays above

C1CCN(CN2CCCCC2)CC1
not listed: [20]
inactive: all other assays above

CCCCCCCCS
not listed: [16] | [17] | [19] | [20]
inactive: all other assays above

CCOc1ccc(NC(C)=O)cc1N
not listed: [6] | [16] | [20]
inactive: all other assays above

FC1(F)C(F)(F)C(F)(F)C2(F)C(F)(C1(F)F)C(F)(F)C(F)(F)C1(F)C(F)(F)C(F)(F)C(F)(F)C(F)(F)C12F (stereo not drawn)
not listed: [6] | [20]
inactive: all other assays above

CNc1ccccc1
not listed: [20]
inactive: all other assays above

CC1(C)C(=O)NC(=O)N1CO
inactive: all assays above

CCCC(=O)OCc1ccccc1
not listed: [6] | [16] | [20]
inactive: all other assays above

O=C1CCCN1CCO
inactive: all assays above

O=C1OC(=O)C2CC=CCC12 (stereo not drawn)
not listed: [6] | [20]
inactive: all other assays above

Nc1cccc2c(=O)[nH][nH]c(=O)c12
not listed: [6] | [20]
inactive: all other assays above
